Key:
Assay in all cases: DAPPL (digital affinity profiling via proximity ligation, sequencing); 10 mM Tris-HCl pH 7.5, 50 mM NaCl, 1 mM DTT, 4% glycerol, room temperature, 30 min; GST-TFs on glutathione beads, 16-mer random dsDNA library, 0.1% formaldehyde crosslink after washing; high values mean tight binding
Settings in all cases: protein: recombinant; tags: N-terminal GST; dsDNA, one strand shown
[1] = biological target: T1, FLI1 (Homo sapiens, UniProt Q01543 1-452)
T1 sequence: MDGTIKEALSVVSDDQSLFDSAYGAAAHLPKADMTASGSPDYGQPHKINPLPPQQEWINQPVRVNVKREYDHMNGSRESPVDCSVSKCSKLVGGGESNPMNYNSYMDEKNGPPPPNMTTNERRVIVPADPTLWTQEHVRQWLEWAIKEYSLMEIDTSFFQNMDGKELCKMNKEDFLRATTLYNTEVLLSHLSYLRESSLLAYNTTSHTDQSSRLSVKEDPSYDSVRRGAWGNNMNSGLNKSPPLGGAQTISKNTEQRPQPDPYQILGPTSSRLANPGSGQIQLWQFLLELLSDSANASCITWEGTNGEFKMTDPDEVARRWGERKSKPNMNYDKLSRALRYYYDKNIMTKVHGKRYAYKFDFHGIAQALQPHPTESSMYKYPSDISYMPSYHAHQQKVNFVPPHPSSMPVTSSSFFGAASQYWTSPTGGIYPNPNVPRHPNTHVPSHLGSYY
In short: (§1)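 The binding signal reported is, for every hexamer, its read frequency for a factor over its read frequency for the tag-only sample. Reads came from pools of yeast-expressed, GST-fused human transcription factors on glutathione beads, barcoded with DNA and mixed with that sample, which were incubated with 200 nmole of a random double-stranded 16-mer DNA library in Tris/NaCl/DTT/glycerol buffer at room temperature for 30 min. After washing, the pools were crosslinked with 0.1% formaldehyde, proximity-ligated with BsaI/T4 ligase for 1 h at 37 °C, PCR-amplified and sequenced on an Illumina NextSeq500.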

[2] = biological target: T2, ELK1 (Homo sapiens, UniProt P19419 1-428)
T2 sequence: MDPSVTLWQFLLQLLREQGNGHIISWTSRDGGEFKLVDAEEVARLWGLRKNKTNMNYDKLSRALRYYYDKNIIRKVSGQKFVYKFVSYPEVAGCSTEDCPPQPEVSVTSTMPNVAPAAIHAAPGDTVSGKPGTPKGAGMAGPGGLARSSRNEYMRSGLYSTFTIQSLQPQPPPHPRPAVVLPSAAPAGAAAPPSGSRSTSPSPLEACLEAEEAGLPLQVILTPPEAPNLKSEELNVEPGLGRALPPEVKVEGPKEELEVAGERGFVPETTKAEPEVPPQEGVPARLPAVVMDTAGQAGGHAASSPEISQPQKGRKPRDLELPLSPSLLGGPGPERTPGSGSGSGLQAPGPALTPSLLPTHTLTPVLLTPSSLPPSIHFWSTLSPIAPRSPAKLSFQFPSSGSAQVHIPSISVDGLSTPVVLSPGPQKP
In short: as §1

[3] = biological target: T3, GABPA (Homo sapiens, UniProt Q06546 1-454)
T3 sequence: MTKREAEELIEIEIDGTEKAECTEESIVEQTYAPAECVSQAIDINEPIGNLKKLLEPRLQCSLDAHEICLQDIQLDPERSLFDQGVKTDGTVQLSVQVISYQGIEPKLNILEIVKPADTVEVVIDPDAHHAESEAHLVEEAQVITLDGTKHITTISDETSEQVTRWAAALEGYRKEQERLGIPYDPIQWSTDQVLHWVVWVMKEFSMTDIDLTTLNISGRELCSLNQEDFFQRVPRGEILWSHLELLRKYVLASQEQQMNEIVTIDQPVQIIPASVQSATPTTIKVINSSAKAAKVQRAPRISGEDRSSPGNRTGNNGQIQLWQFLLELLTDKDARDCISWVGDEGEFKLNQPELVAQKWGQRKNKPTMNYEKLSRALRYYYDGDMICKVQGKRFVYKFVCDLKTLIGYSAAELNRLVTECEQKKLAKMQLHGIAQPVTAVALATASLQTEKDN
In short: as §1

[4] = biological target: T4, ERG (Homo sapiens, UniProt P11308 1-479)
T4 sequence: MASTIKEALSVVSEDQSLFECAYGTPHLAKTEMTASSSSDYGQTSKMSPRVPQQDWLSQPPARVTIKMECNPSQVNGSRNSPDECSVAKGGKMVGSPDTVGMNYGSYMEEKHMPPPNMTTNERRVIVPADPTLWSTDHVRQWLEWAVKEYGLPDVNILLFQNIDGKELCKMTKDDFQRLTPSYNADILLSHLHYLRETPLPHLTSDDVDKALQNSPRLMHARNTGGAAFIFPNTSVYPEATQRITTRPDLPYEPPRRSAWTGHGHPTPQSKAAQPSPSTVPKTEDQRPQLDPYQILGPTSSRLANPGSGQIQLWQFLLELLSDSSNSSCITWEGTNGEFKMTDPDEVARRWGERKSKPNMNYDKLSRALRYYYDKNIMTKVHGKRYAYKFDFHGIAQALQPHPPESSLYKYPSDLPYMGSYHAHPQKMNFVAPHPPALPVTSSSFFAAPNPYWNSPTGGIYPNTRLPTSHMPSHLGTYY
In short: as §1

[5] = biological target: ELF1 (Homo sapiens, UniProt P32519 1-619)
In short: as §1

[6] = biological target: T5, EHF (Homo sapiens, UniProt Q9NZC4 1-300)
T5 sequence: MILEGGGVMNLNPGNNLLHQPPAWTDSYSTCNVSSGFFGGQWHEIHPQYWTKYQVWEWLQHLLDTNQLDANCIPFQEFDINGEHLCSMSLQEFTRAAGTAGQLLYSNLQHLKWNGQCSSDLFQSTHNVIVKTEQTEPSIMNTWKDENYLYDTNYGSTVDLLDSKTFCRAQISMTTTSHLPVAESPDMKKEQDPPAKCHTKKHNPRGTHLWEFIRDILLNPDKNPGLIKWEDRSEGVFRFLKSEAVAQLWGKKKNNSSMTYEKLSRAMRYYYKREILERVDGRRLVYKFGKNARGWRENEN
In short: as §1

[7] = biological target: SPI1 (Homo sapiens, UniProt P17947 1-270)
In short: as §1

[8] = biological target: SPIB (Homo sapiens, UniProt Q01892 1-262)
In short: as §1

[9] = biological target: T6, ELK3 (Homo sapiens, UniProt P41970 1-407)
T6 sequence: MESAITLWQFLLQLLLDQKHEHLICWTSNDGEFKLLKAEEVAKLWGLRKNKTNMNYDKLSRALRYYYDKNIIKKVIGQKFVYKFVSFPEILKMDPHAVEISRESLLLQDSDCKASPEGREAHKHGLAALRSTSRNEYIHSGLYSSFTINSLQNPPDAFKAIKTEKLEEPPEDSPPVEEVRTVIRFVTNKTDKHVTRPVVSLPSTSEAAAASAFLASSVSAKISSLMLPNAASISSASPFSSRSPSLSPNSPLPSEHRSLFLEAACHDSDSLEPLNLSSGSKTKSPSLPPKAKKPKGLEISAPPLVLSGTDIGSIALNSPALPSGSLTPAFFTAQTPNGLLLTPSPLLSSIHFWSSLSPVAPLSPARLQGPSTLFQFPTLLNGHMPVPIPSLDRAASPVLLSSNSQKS
In short: as §1

Sequence of SPIB (Q01892 whole entry): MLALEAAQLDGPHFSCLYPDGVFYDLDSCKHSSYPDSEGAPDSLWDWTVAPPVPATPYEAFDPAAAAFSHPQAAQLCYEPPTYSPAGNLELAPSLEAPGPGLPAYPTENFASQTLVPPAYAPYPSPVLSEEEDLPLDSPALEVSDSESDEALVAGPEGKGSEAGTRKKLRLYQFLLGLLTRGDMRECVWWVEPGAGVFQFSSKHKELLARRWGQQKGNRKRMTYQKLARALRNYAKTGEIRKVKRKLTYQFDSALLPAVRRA
Sequence of ELF1 (P32519 whole entry): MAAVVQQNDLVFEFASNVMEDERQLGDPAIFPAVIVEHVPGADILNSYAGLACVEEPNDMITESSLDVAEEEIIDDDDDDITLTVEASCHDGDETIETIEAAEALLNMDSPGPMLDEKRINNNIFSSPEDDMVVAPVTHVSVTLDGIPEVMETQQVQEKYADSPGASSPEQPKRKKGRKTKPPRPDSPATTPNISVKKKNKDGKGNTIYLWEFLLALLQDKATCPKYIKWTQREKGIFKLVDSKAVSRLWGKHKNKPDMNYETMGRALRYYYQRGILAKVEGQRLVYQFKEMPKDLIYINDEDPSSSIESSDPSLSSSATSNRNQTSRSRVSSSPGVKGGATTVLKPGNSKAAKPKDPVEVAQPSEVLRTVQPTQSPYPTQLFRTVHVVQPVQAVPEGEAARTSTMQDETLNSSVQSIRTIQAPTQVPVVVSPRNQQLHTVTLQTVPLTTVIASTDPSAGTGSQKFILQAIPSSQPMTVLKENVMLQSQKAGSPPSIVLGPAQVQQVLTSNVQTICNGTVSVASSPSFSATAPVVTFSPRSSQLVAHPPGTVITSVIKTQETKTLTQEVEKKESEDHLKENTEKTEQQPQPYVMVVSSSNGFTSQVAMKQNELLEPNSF

Sequence	binding signal [1]	binding signal [2]	binding signal [3]	binding signal [4]	binding signal [5]	binding signal [6]	binding signal [7]	binding signal [8]	binding signal [9]
TAACGC	1.12 fold enrichment (6-mer frequency, TF over GST control)	1.2 fold enrichment (6-mer frequency, TF over GST control)	1.21 fold enrichment (6-mer frequency, TF over GST control)	1.17 fold enrichment (6-mer frequency, TF over GST control)	1.27 fold enrichment (6-mer frequency, TF over GST control)	1.16 fold enrichment (6-mer frequency, TF over GST control)	1.17 fold enrichment (6-mer frequency, TF over GST control)	1.13 fold enrichment (6-mer frequency, TF over GST control)	1.23 fold enrichment (6-mer frequency, TF over GST control)
CTGATA	1.15 fold enrichment (6-mer frequency, TF over GST control)	1.17 fold enrichment (6-mer frequency, TF over GST control)	1.27 fold enrichment (6-mer frequency, TF over GST control)	1.1 fold enrichment (6-mer frequency, TF over GST control)	1.21 fold enrichment (6-mer frequency, TF over GST control)	1.26 fold enrichment (6-mer frequency, TF over GST control)	1.28 fold enrichment (6-mer frequency, TF over GST control)	1.32 fold enrichment (6-mer frequency, TF over GST control)	1.24 fold enrichment (6-mer frequency, TF over GST control)
AATGCG	1.24 fold enrichment (6-mer frequency, TF over GST control)	1.27 fold enrichment (6-mer frequency, TF over GST control)	1.27 fold enrichment (6-mer frequency, TF over GST control)	1.23 fold enrichment (6-mer frequency, TF over GST control)	1.21 fold enrichment (6-mer frequency, TF over GST control)	1.32 fold enrichment (6-mer frequency, TF over GST control)	1.58 fold enrichment (6-mer frequency, TF over GST control)	1.31 fold enrichment (6-mer frequency, TF over GST control)	1.29 fold enrichment (6-mer frequency, TF over GST control)
GTATTA	1.17 fold enrichment (6-mer frequency, TF over GST control)	1.2 fold enrichment (6-mer frequency, TF over GST control)	1.07 fold enrichment (6-mer frequency, TF over GST control)	1.12 fold enrichment (6-mer frequency, TF over GST control)	1.11 fold enrichment (6-mer frequency, TF over GST control)	1.03 fold enrichment (6-mer frequency, TF over GST control)	1.04 fold enrichment (6-mer frequency, TF over GST control)	1.07 fold enrichment (6-mer frequency, TF over GST control)	1.06 fold enrichment (6-mer frequency, TF over GST control)
ACATGC	1.31 fold enrichment (6-mer frequency, TF over GST control)	1.2 fold enrichment (6-mer frequency, TF over GST control)	1.33 fold enrichment (6-mer frequency, TF over GST control)	1.24 fold enrichment (6-mer frequency, TF over GST control)	1.36 fold enrichment (6-mer frequency, TF over GST control)	1.24 fold enrichment (6-mer frequency, TF over GST control)	1.19 fold enrichment (6-mer frequency, TF over GST control)	1.2 fold enrichment (6-mer frequency, TF over GST control)	1.34 fold enrichment (6-mer frequency, TF over GST control)
GGCTCA	1.22 fold enrichment (6-mer frequency, TF over GST control)	1.38 fold enrichment (6-mer frequency, TF over GST control)	1.32 fold enrichment (6-mer frequency, TF over GST control)	1.33 fold enrichment (6-mer frequency, TF over GST control)	1.34 fold enrichment (6-mer frequency, TF over GST control)	1.23 fold enrichment (6-mer frequency, TF over GST control)	1.24 fold enrichment (6-mer frequency, TF over GST control)	1.24 fold enrichment (6-mer frequency, TF over GST control)	1.23 fold enrichment (6-mer frequency, TF over GST control)
CACGCT	1.42 fold enrichment (6-mer frequency, TF over GST control)	1.36 fold enrichment (6-mer frequency, TF over GST control)	1.36 fold enrichment (6-mer frequency, TF over GST control)	1.4 fold enrichment (6-mer frequency, TF over GST control)	1.34 fold enrichment (6-mer frequency, TF over GST control)	1.44 fold enrichment (6-mer frequency, TF over GST control)	1.33 fold enrichment (6-mer frequency, TF over GST control)	1.37 fold enrichment (6-mer frequency, TF over GST control)	1.35 fold enrichment (6-mer frequency, TF over GST control)

From PMC7862700, “An all-to-all approach to the identification of sequence-specific readers for epigenetic DNA modifications on cytosine”
